{
  "source": "the supplement of paper PMC8728848",
  "binders": {"B1": {"name": "Ovorubin (Pomacea canaliculata), J7I2T6 (protein)", "chain": "MFVATSLLLAIATLVVRASPHNYLIMDIEPPKSVSERDILNLLSPLQVKHSFRVTGSTRLLIVIRLDAQSYEKLDEITVPGKVEVIPAVNMADTMERCGVSWPRVELTDDNVTLFESESTLTDVTKEQLKAMLIGYGEHMSGLLQAHRFEYYQAAGATPHRHFVFVNSVPDEIEVFGREGVDIWGGPGEFVVKPQYVTRI"}},
  "assay_in_all_cases": "glycan array binding signal (z-score within array); higher = stronger binding",
  "conditions_in_all_cases": "glycan notation: IUPAC condensed, linker removed",
  "key": {"Gal6S(b1-4)Glc6S": {"molecular_target": "Gal6S(b1-4)Glc6S", "how_it_was_run": "(§1)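 The Consortium for Functional Glycomics database supplied 3228 glycan arrays, of which those lacking an available protein sequence were dropped. The binding signal, a within-array Z-score, was averaged across arrays of the same protein sequence and across linkers. Negative scores can be read as non-binding.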"}, "[1]": {"molecular_target": "GalNAc(b1-4)GlcNAc(b1-2)Man", "how_it_was_run": "as §1"}, "GalNAc(b1-4)GlcNAc6S": {"molecular_target": "GalNAc(b1-4)GlcNAc6S", "how_it_was_run": "as §1"}, "GlcA(b1-6)Gal": {"molecular_target": "GlcA(b1-6)Gal", "how_it_was_run": "as §1"}, "[2]": {"molecular_target": "GlcNAc(b1-2)[GlcNAc(b1-4)]Man(a1-3)[GlcNAc(b1-4)][GlcNAc(b1-2)[GlcNAc(b1-6)]Man(a1-6)]Man(b1-4)GlcNAc(b1-4)[Fuc(a1-6)]GlcNAc", "how_it_was_run": "as §1"}, "[3]": {"molecular_target": "GlcNAc(b1-3)Gal(b1-4)GlcNAc(b1-2)Man(a1-3)[GlcNAc(b1-3)Gal(b1-4)GlcNAc(b1-2)Man(a1-6)]Man(b1-4)GlcNAc(b1-4)GlcNAc", "how_it_was_run": "as §1"}, "GlcNAc(b1-3)Man": {"molecular_target": "GlcNAc(b1-3)Man", "how_it_was_run": "as §1"}, "[4]": {"molecular_target": "GlcNAc(b1-3)[GlcNAc(b1-4)][GlcNAc(b1-6)]GlcNAc", "how_it_was_run": "as §1"}, "Man(a1-2)Man(a1-3)Man": {"molecular_target": "Man(a1-2)Man(a1-3)Man", "how_it_was_run": "as §1"}, "[5]": {"molecular_target": "Man(a1-3)[Man(a1-6)]Man(a1-6)[Man(a1-2)Man(a1-3)]Man(b1-4)GlcNAc(b1-4)GlcNAc", "how_it_was_run": "as §1"}, "[6]": {"molecular_target": "Neu5Ac(a2-3)Gal(b1-3)[Fuc(a1-4)]GlcNAc", "how_it_was_run": "as §1"}, "[7]": {"molecular_target": "Neu5Ac(a2-3)Gal(b1-4)GlcNAc(b1-2)Man(a1-3)[Neu5Ac(a2-3)Gal(b1-4)GlcNAc(b1-2)Man(a1-6)]Man(b1-4)GlcNAc(b1-4)GlcNAc", "how_it_was_run": "as §1"}, "[8]": {"molecular_target": "Neu5Ac(a2-3)Gal(b1-4)GlcNAc(b1-2)[Neu5Ac(a2-3)Gal(b1-4)GlcNAc(b1-4)]Man(a1-3)[GlcNAc(b1-4)][Neu5Ac(a2-3)Gal(b1-4)GlcNAc(b1-4)Man(a1-6)]Man(b1-4)GlcNAc(b1-4)GlcNAc", "how_it_was_run": "as §1"}, "[9]": {"molecular_target": "Neu5Ac(a2-3)Gal(b1-4)GlcNAc(b1-2)[Neu5Ac(a2-3)Gal(b1-4)GlcNAc(b1-6)]Man(a1-6)[Neu5Ac(a2-3)Gal(b1-4)GlcNAc(b1-2)Man(a1-3)]Man(b1-4)GlcNAc(b1-4)GlcNAc", "how_it_was_run": "as §1"}, "[10]": {"molecular_target": "Neu5Ac(a2-3)Gal(b1-4)GlcNAc(b1-3)Gal(b1-4)GlcNAc(b1-3)GalNAc", "how_it_was_run": "as §1"}, "[11]": {"molecular_target": "Neu5Ac(a2-3)Gal(b1-4)[Fuc(a1-3)]GlcNAc(b1-3)Gal", "how_it_was_run": "as §1"}, "[12]": {"molecular_target": "Neu5Ac(a2-3)Gal(b1-4)[Fuc(a1-3)]GlcNAc(b1-6)[Neu5Ac(a2-3)Gal(b1-3)]GalNAc", "how_it_was_run": "as §1"}, "Neu5Ac(a2-3)GalNAc": {"molecular_target": "Neu5Ac(a2-3)GalNAc", "how_it_was_run": "as §1"}, "[13]": {"molecular_target": "Neu5Ac(a2-3)[GalNAc(b1-4)]Gal(b1-4)Glc", "how_it_was_run": "as §1"}, "[14]": {"molecular_target": "Neu5Ac(a2-6)Gal(b1-4)GlcNAc(b1-2)Man(a1-3)Man(b1-4)GlcNAc(b1-4)GlcNAc", "how_it_was_run": "as §1"}, "[15]": {"molecular_target": "Neu5Ac(a2-6)Gal(b1-4)GlcNAc(b1-2)Man(a1-3)[Neu5Ac(a2-6)Gal(b1-4)GlcNAc(b1-2)Man(a1-6)]Man(b1-4)GlcNAc(b1-4)[Fuc(a1-6)]GlcNAc", "how_it_was_run": "as §1"}, "[16]": {"molecular_target": "Neu5Ac(a2-6)Gal(b1-4)GlcNAc(b1-2)Man(a1-6)[GlcNAc(b1-2)Man(a1-3)]Man(b1-4)GlcNAc(b1-4)GlcNAc", "how_it_was_run": "as §1"}, "[17]": {"molecular_target": "Neu5Ac(a2-6)Gal(b1-4)GlcNAc(b1-2)Man(a1-6)[Man(a1-3)]Man(b1-4)GlcNAc(b1-4)GlcNAc", "how_it_was_run": "as §1"}, "[18]": {"molecular_target": "Neu5Ac(a2-6)Gal(b1-4)GlcNAc(b1-2)[Neu5Ac(a2-6)Gal(b1-4)GlcNAc(b1-4)]Man(a1-3)[GlcNAc(b1-4)][Neu5Ac(a2-6)Gal(b1-4)GlcNAc(b1-2)[Neu5Ac(a2-6)Gal(b1-4)GlcNAc(b1-6)]Man(a1-6)]Man(b1-4)GlcNAc(b1-4)GlcNAc", "how_it_was_run": "as §1"}, "[19]": {"molecular_target": "Neu5Ac(a2-6)Gal(b1-4)GlcNAc(b1-2)[Neu5Ac(a2-6)Gal(b1-4)GlcNAc(b1-6)]Man(a1-6)[Neu5Ac(a2-6)Gal(b1-4)GlcNAc(b1-2)Man(a1-3)][GlcNAc(b1-4)]Man(b1-4)GlcNAc(b1-4)GlcNAc", "how_it_was_run": "as §1"}, "[20]": {"molecular_target": "Neu5Ac(a2-6)Gal(b1-4)GlcNAc(b1-3)Gal(b1-4)GlcNAc(b1-3)Gal(b1-4)GlcNAc(b1-2)Man(a1-3)[Neu5Ac(a2-6)Gal(b1-4)GlcNAc(b1-3)Gal(b1-4)GlcNAc(b1-3)Gal(b1-4)GlcNAc(b1-2)Man(a1-6)]GalNAc", "how_it_was_run": "as §1"}, "Neu5Gc(a2-6)GalNAc": {"molecular_target": "Neu5Gc(a2-6)GalNAc", "how_it_was_run": "as §1"}},
  "note": "The entries come from a sample that favours the strongest signals as a whole.",
  "data": [
    {"binder": "B1", "values": [
      {"measurement": "glycan array binding signal (z-score)", "setting": "Gal6S(b1-4)Glc6S", "result": 3.93},
      {"measurement": "glycan array binding signal (z-score)", "setting": "[1]", "result": -0.618},
      {"measurement": "glycan array binding signal (z-score)", "setting": "GalNAc(b1-4)GlcNAc6S", "result": -0.066},
      {"measurement": "glycan array binding signal (z-score)", "setting": "GlcA(b1-6)Gal", "result": -0.181},
      {"measurement": "glycan array binding signal (z-score)", "setting": "[2]", "result": -0.233},
      {"measurement": "glycan array binding signal (z-score)", "setting": "[3]", "result": -0.39},
      {"measurement": "glycan array binding signal (z-score)", "setting": "GlcNAc(b1-3)Man", "result": -0.105},
      {"measurement": "glycan array binding signal (z-score)", "setting": "[4]", "result": 7.53},
      {"measurement": "glycan array binding signal (z-score)", "setting": "Man(a1-2)Man(a1-3)Man", "result": 0.255},
      {"measurement": "glycan array binding signal (z-score)", "setting": "[5]", "result": -0.9},
      {"measurement": "glycan array binding signal (z-score)", "setting": "[6]", "result": -0.148},
      {"measurement": "glycan array binding signal (z-score)", "setting": "[7]", "result": -0.45},
      {"measurement": "glycan array binding signal (z-score)", "setting": "[8]", "result": -0.397},
      {"measurement": "glycan array binding signal (z-score)", "setting": "[9]", "result": 0.215},
      {"measurement": "glycan array binding signal (z-score)", "setting": "[10]", "result": 0.207},
      {"measurement": "glycan array binding signal (z-score)", "setting": "[11]", "result": -1.06},
      {"measurement": "glycan array binding signal (z-score)", "setting": "[12]", "result": -0.055},
      {"measurement": "glycan array binding signal (z-score)", "setting": "Neu5Ac(a2-3)GalNAc", "result": 0.287},
      {"measurement": "glycan array binding signal (z-score)", "setting": "[13]", "result": -0.336},
      {"measurement": "glycan array binding signal (z-score)", "setting": "[14]", "result": 0.036},
      {"measurement": "glycan array binding signal (z-score)", "setting": "[15]", "result": -0.129},
      {"measurement": "glycan array binding signal (z-score)", "setting": "[16]", "result": -0.738},
      {"measurement": "glycan array binding signal (z-score)", "setting": "[17]", "result": -0.358},
      {"measurement": "glycan array binding signal (z-score)", "setting": "[18]", "result": 3.19},
      {"measurement": "glycan array binding signal (z-score)", "setting": "[19]", "result": -0.646},
      {"measurement": "glycan array binding signal (z-score)", "setting": "[20]", "result": 3.06},
      {"measurement": "glycan array binding signal (z-score)", "setting": "Neu5Gc(a2-6)GalNAc", "result": 0.691}
    ]}
  ]
}
